From PubChem BioAssay (EPA / NIEHS)
Records with an inconclusive call do not appear. Calls of active or inactive are those of the source. Rule for the calls: active = hit-call score of the fitted dose curve at least 0.9, where 1 is the maximum; inconclusive = response in the unintended direction; inactive = score below 0.9.

Columns and labels:
[1] = molecular target: Cellular tumor antigen p53 (Homo sapiens) (UniProt P04637); experiment: TOX21_p53_BLA_p2_ratio: Tox21 HCT-116 p53 Agonism Beta-lactamase Assay, Ratio, Phase 2 (AID 2283592)
Procedure, shortened: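 First, HCT116 reporter cells settle for 5 h at 37C. Next, DMSO compound solutions are pinned in (217-fold dilution) and left 16 h. Finally, CCF4-AM substrate is loaded 2 h at room temperature and the 460/530 nm ratio read.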

[2] = TOX21_p53_BLA_p3_viability: Viability Assessment in the Tox21 HCT-116 p53 Agonism Beta-lactamase Assay, Phase 3 (AID 2283593);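 note: cells exposed to compound for 16 h before reading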
Procedure, shortened: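 HCT116 cells, 4000/well, dosed 5 h after plating by pin transfer (217-fold dilution from DMSO stock) and incubated 16 h at 37C, 5% CO2. Viability read as ATP luminescence with CellTiter-Glo after 30 min at room temperature.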

[3] = molecular target: Cellular tumor antigen p53 (Homo sapiens) (UniProt P04637); experiment: TOX21_p53_BLA_p3_ratio: Tox21 HCT-116 p53 Agonism Beta-lactamase Assay, Ratio, Phase 3 (AID 2283596)
Procedure, shortened: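 Cells were seeded at 4000/well, rested 5 h at 37C, then dosed with DMSO compound solutions (217-fold dilution) for 16 h. CCF4-AM substrate was loaded for 2 h at room temperature, and the 460/530 nm emission ratio was fitted for gain of signal versus DMSO.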

[4] = TOX21_p53_BLA_p4_viability: Viability Assessment in the Tox21 HCT-116 p53 Agonism Beta-lactamase Assay, Phase 4 (AID 2283597);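 note: hits lower the luminescence signal meaning cytotoxicity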
Procedure, shortened: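 4000 HCT116 cells per well; 5 h attachment; compounds from DMSO, 217-fold dilution; 16 h at 37C. Then CCF4-AM, 2 h RT, followed by CellTiter-Glo, 30 min RT, luminescence. Decrease = cytotoxicity.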

[5] = molecular target: Cellular tumor antigen p53 (Homo sapiens) (UniProt P04637); experiment: TOX21_p53_BLA_p5_ratio: Tox21 HCT-116 p53 Agonism Beta-lactamase Assay, Ratio, Phase 5 (AID 2283599)
Procedure, shortened: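 HCT-116 p53-bla cells (4000/well) plated 5 h, dosed with compound (217-fold DMSO dilution) for 16 h at 37 C; CCF4-AM substrate 2 h at room temperature. Activity is the 460/530 nm emission ratio (405 nm excitation), fitted in gain-of-signal direction versus DMSO.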

[6] = TOX21_p53_BLA_p5_viability: Viability Assessment in the Tox21 HCT-116 p53 Agonism Beta-lactamase Assay, Phase 5 (AID 2283600)
Procedure, shortened: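 Decreased CellTiter-Glo luminescence denotes lost viability. Exposure: 16 h at 37C, 5% CO2, with compounds from DMSO stocks diluted 217-fold in wells of 4000 cells.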

[7] = molecular target: Cellular tumor antigen p53 (Homo sapiens) (UniProt P04637); experiment: TOX21_p53_BLA_p4_ratio: Tox21 HCT-116 p53 Agonism Beta-lactamase Assay, Ratio, Phase 4 (AID 2283601)
Procedure, shortened: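 HCT-116 p53 beta-lactamase reporter cells (4000/well) preincubated 5 h, then compound (217-fold dilution of DMSO stock) for 16 h at 37C. CCF4-AM substrate added 2 h at room temperature; 460/530 nm emission ratio fitted upward versus DMSO.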

Measured: AC50

Cellular tumor antigen p53 (Homo sapiens), sequence (P04637 whole entry, looked up): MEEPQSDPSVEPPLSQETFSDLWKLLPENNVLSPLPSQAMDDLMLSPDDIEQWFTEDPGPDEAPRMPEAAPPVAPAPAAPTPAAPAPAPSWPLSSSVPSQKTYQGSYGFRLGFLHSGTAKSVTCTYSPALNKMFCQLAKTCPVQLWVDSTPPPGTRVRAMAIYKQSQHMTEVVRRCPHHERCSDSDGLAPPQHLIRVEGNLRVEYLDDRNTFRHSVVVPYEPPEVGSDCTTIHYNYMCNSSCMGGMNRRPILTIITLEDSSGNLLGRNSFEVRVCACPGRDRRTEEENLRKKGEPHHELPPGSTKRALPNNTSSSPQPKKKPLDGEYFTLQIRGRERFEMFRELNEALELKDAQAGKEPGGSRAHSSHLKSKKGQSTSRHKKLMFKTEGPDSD

C[C@]12CC[C@H](OS(=O)(=O)O)CC1=CC[C@@H]1[C@@H]2CC[C@]2(C)C(=O)CC[C@@H]12
inactive: [1] | [2] | [3] | [4] | [5] | [6] | [7]

N[C@@H]1C[C@H]1c1ccccc1
inactive: [1] | [2] | [3] | [4] | [5]

CCCCCCI
inactive: [1] | [2] | [3] | [4] | [5] | [6] | [7]

CN(C)[C@H](Cc1ccccc1)c1ccccc1
active: [2] 37.9 µM
inactive: [1] | [3] | [5] | [6]
